Data on 40 molecules can be found in PubChem BioAssay (NCATS).

Molecules are shown by their SMILES. Inconclusive results are not listed. Active and inactive are the calls of the source. The call rests on the fitted dose curve; in most records, active means well fitted cell-killing curve with a large enough effect; inconclusive means small, poorly fitted or top-dose-only effect, or effect the other way; inactive means no such curve, though single readings can be large or run the other way. Positions of bridges follow the written chain, without caps; N, C: chain ends. Non-standard residues stand in square brackets, D forms with d. Residues, ends and D or L forms follow the SMILES beside them. ξ: configuration not given here. *: point of attachment. Octanoyl(6-Me) = CCC(C)CCCCC(=O)*; ξThr(3R) = C[C@@H](O)C(N)C(=O)O; dDab = NCC[C@@H](N)C(=O)O; Dab = NCC[C@H](N)C(=O)O
Potency means the concentration at half of the fitted maximal effect.

This assay is described as follows: Quantitative High-Throughput drug screen in 47 multiple myeloma cell lines against the NCATS MIPE library collection: Delta47_JCRB cell viability assay (AID 1918925; further: nearly all actives have a fitted effect of over 45% in size). Conditions: Delta47 myeloma viability, CellTiter-Glo ATP, 48 h; series mostly up to 45.8 µM. An excerpt: PI: Beverly A. Mock Ph.D.
Laboratory of Cancer Biology and Genetics,
Center for Cancer Research, National Cancer Institute,
National Institute of Health, Bethesda, Maryland
Drug resistance and disease progression are common in multiple myeloma (MM) patients, underscoring the need for new therapeutic combinations. […] We hypothesized that effective combinations would reduce MYC expression and enhance p16 activity. […] These preclinical data identify potentially useful drug combinations for evaluation in drug-resistant MM and reveal potential mechanisms of combined drug sensitivity.
Described herein is the primary MIPE qHTS used to cherrypick compounds. Validated compounds were then further tested for potential synergistic activiy.
[1] Peat TJ, Gaikwad SM, Dubois W, Gyabaah-Kessie N, Zhang S, Gorjifard S, Phyo Z, Andres M, Hughitt VK, Simpson RM, Miller MA, Girvin AT, Taylor A, Williams D, D'Antonio N, Zhang Y, Rajagopalan A, Flietner E, Wilson K, Zhang X, Shinn P, Klumpp-Thomas C, McKnight C, Itkin Z, Chen L, Kazandijian D, Zhang J, Michalowski AM, Simmons JK, Keats J, Thomas CJ, Mock BA. Drug combinations identified by high-throughput screening promote cell cycle transition and upregulate Smad pathways in myeloma. Cancer Lett. 2023 Aug 1;568:216284. doi: 10.1016/j.canlet.2023.216284. Epub 2023 Jun 24. PMID: 37356470; PMCID: PMC10408729.
SEQUENCE No. (e.g., 1, 2, 3, etc.); […] (e.g., Cells, Incubation, Reagent, etc.); VALUE and DESCRIPTION.
1; Cells; 5 uL; white, solid bottom 1536-well Greiner assay plate.
2; Compounds; 23 nL; Kalypsis pin tool (Wako USA) equipped with a 1536-well pin head to transfer to the assay plates.
3; Incubation; 48 hours; 37C incubation.
4; Reagent;5uL; CellTiter Glo (Promega).
5; Detector; 425V; Luminescence; Viewlux PerkinElmer.
NOTES (numbers refer to Sequence numbers above)
1. The cell-based screening methods employed in this study were like those previously published. Briefly, the corresponding myeloma cell lines were screened in 1,536-well plates with 500 cells, 5-uL per well for inhibition of cell viability (assessed by measuring ATP levels with CellTiterGlo).
2. NCATS MIPE 4.0 library of approved and investigational drugs were added using the Kalypsis pin tool. Wells treated with DMSO only for 100% viability and media only wells for 0% viability were used as controls.
3. The assay plates were covered and incubated for 48 hours in a 37C, 5% CO2 incubator with controlled humidity.
4. After 48 hours, CellTilter-GloTM luminescent substrate mix (Promega) reagent was added to the assay plate and plates we incubated for 5 min at room temperature.
5. Signal was measured as median relative luminescence units on a ViewLux (PerkinElmer) multiplate reader.
[1] Heske CM, Davis MI, Baumgart JT, Wilson K, Gormally MV, Chen L, Zhang X, Ceribelli M, Duveau DY, Guha R, Ferrer M, Arnaldez FI, Ji J, Tran HL, Zhang Y, Mendoza A, Helman LJ, Thomas CJ. Matrix Screen Identifies Synergistic Combination of PARP Inhibitors and Nicotinamide Phosphoribosyltransferase (NAMPT) Inhibitors in Ewing Sarcoma. Clin Cancer Res. 2017 Dec 1;23(23):7301-7311. doi: 10.1158/1078-0432.CCR-17-1121. Epub 2017 Sep 12. PMID: 28899971; PMCID: PMC6636827.
A general note: In ATP-based viability assays light output follows the ATP content of the culture.
`c1cncc(CN2CCC(n3ncc4c(N5CCOCC5)nc(-c5ccc6[nH]ccc6c5)nc43)CC2)c1`: the Potency was 743 nM (active).
Take `CC(=O)C1=C(O)C=C2Oc3c(C(C)=O)c(O)c(C)c(O)c3C2(C)C1=O` (stereo not given): the Potency result is “inactive”.
The result for `CCC(C)CCCCC(=O)N[C@@H](CCN)C(=O)NC(C(=O)N[C@H](CCN)C(=O)N[C@@H]1CCNC(=O)C([C@@H](C)O)NC(=O)[C@@H](CCN)NC(=O)[C@@H](CCN)NC(=O)[C@@H](CC(C)C)NC(=O)[C@H](Cc2ccccc2)NC(=O)[C@H](CCN)NC1=O)[C@@H](C)O` (stereo partly drawn) ({Octanoyl(6-Me)}-[Dab][ξThr(3R)][dDab][dDab][Dab]F[dL][dDab][dDab][ξThr(3R)]; lactam 4-C) reads “inactive”; that for `Nc1ncn([C@@H]2O[C@H](CO)[C@@H](O)[C@@H]2O)c(=O)n1`, 3320 nM (active).
The result for `Nc1nc(N)c2nc(-c3cccc(O)c3)c(-c3cccc(O)c3)nc2n1` reads 5900 nM (active); that for `CCC(C(=O)O)C1CCC(C)C(C(C)C(O)C(C)C(=O)C(CC)C2OC3(C=CC(O)[C@@]4(CC[C@](C)(C5CC[C@@](O)(CC)C(C)O5)O4)O3)C(C)CC2C)O1` (stereo not given in full), 4690 nM (active).
The result for `COc1cccc2c1C(=O)c1c(O)c3c(c(O)c1C2=O)C[C@@](O)(C(=O)CO)C[C@@H]3O[C@H]1C[C@H](N)[C@@H](O)[C@H](C)O1` reads 209 nM (active); that for `COc1cc(C)c(Sc2cnc(NC(=O)c3ccc(CNC(C)C(C)(C)C)cc3)s2)cc1C(=O)N1CCN(C(C)=O)CC1` (stereo not given), 2090 nM (active).
With `N#CNC(=NCCCCCCOc1ccc(Cl)cc1)Nc1ccncc1`, the Potency is 18700 nM (active).
Next, `C=CC1=C(C(=O)O)N2C(=O)[C@@H](NC(=O)C(=NO)c3csc(N)n3)[C@H]2SC1`: “inactive”; `CCN(CC)Cc1ccc2cc(COC(=O)Nc3ccc(C(=O)NO)cc3)ccc2c1`: 526 nM (active).
Next, `CC(C)N1[N]C(=C2C=c3cc(O)ccc3=N2)c2c(N)ncnc21`: 264 nM (active).
The result for `CC(C)C[C@H](NC(=O)CNC(=O)c1cc(Cl)ccc1Cl)B1OC(=O)CC(CC(=O)O)(C(=O)O)O1` (stereo not given in full) reads 33.2 nM (active); that for `C=C1C[C@@]2(O)O[C@@]3(C[C@H]2C(C)C)[C@H](C)CC[C@H]13`, “inactive”.
Regarding `C=CC(=O)Nc1cccc(Nc2nc(NC3CCC(N(C)C)CC3)nc3c2ncn3C(C)C)c1` (stereo not given), the Potency is 235 nM (active).
In the case of `C[C@@H](Oc1ccc2[nH]nc(C=Cc3cnn(CCO)c3)c2c1)c1c(Cl)cncc1Cl`, the Potency was 469 nM (active).
The result for `CCCCCN=C(N)NN=Cc1c[nH]c2ccc(OC)cc12` reads 13200 nM (active); that for `C[N+]1(C)[C@@H]2C[C@@H](OC(=O)C(O)(c3cccs3)c3cccs3)C[C@H]1[C@@H]1O[C@@H]12`, “inactive”.
On to `C=CCNc1c(O)cc2c(O)c1C[C@@H](C)C[C@H](OC)[C@@H](O)[C@@H](C)C=C(C)[C@H](OC(N)=O)[C@@H](OC)C=CC=C(C)C(=O)N2`, for which the Potency was 469 nM (active).
On to `CNC(=O)c1ccc(Nc2cc(Nc3ccccc3S(=O)(=O)C(C)C)c3cc[nH]c3n2)nc1`, for which the Potency was 662 nM (active).
Next, `COC(=O)C=CC(=O)OC`: 1320 nM (active).
Next, `COc1cc(C[C@@H](CO)[C@H](CO)Cc2ccc(O)c(OC)c2)ccc1O`: 662 nM (active).
As for `C[C@@]12C(=O)OC(=O)[C@@]1(C)C1CCC2O1`, the Potency was 935 nM (active).
On to `O=C(NC1CC1)c1cccc(-c2ccc3c(NC(=O)C4CC4)n[nH]c3c2)c1`, for which the Potency was 7430 nM (active).
The result for `CC(=O)SCC(Cc1ccccc1)C(=O)NCC(=O)OCc1ccccc1` (stereo not given) reads 1050 nM (active); that for `FC(F)(F)c1ccc(Nc2nc3ccc(Oc4ccnc(-c5ncc(C(F)(F)F)[nH]5)c4)cc3[nH]2)cc1`, 23500 nM (active).
Next, `CC(C)NC[C@@H](C(=O)N1CCN(c2ncnc3c2[C@H](C)C[C@H]3O)CC1)c1ccc(Cl)cc1`: 93.5 nM (active); `CC(=O)[C@]1(O)Cc2c(O)c3c(c(O)c2[C@@H](O[C@H]2C[C@H](N)[C@@H](O)[C@H](C)O2)C1)C(=O)c1ccccc1C3=O`: 105 nM (active); `CN1CCCN(C(=O)c2cccc(-c3ccc(C=C4C(=O)Nc5ccc(Cl)cc54)o3)c2)CC1`: 20900 nM (active).
In the case of `Nc1cccc2c1C(=O)N(C1CCC(=O)NC1=O)C2=O` (stereo not given), the Potency is 3.7 nM (active).
With `FC(F)c1nc2ccccc2n1-c1nc(N2CCOCC2)nc(N2CCOCC2)n1`, the Potency was 66.2 nM (active).
Take `C[C@H](NCc1ccc(OCc2cccc(F)c2)cc1)C(N)=O`: the Potency is 2090 nM (active).
The result for `Cn1cc(-c2cnn3c(N)c(Br)c([C@H]4CCCNC4)nc23)cn1` reads 743 nM (active); that for `CC(C=CC1=C(C)CCCC1(C)C)=CC=CC(C)=CC(=O)Nc1ccc(O)cc1`, 3820 nM (active); that for `COC(=O)[C@@H]1[C@H]2C[C@@H]3c4[nH]c5ccccc5c4CCN3C[C@@H]2CC[C@@H]1O`, “inactive”.
The result for `CN1C(C(=O)Nc2ccccn2)=C(O)c2sc(Cl)cc2S1(=O)=O` reads 2960 nM (active); that for `COc1cc2c(cc1OC)[C@@H]1C(=O)c3ccc4c(c3O[C@@H]1CO2)C=CC(C)(C)O4`, 10.5 nM (active).
The result for `CC(C)N(CC[C@H](c1ccccc1)c1cc(CO)ccc1O)C(C)C` reads “inactive”; that for `CC[C@H](CC[C@@H](C)[C@H]1CC[C@H]2[C@@H]3CC=C4C[C@@H](O)CC[C@]4(C)[C@@H]3CC[C@]12C)C(C)C`, “inactive”.
For the molecule `CN(C)CCN1C(=O)c2cccc3cc(N)cc(c23)C1=O`, the Potency is 11800 nM (active).
